The text below walks through data of PubChem BioAssay.

A short description of experiment [1]: inhibitors of TNFa-induced NFkB p65 translocation, primary screen, imaging, HUVEC, MLSMR starter and 10KST1 sets (AID 438).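 Also: compound added about 3h40 before a 20 min TNFalpha stimulation.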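 As to inhibition: signal is the nuclear over cytoplasmic p65 intensity ratio per well.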 Conditions: HUVEC TNFa-induced p65 nuclear translocation; cell count: measured here: nuclei count (cytotoxicity indicator), at 2.08 µM; inhibition: at 2 µM, stronger effect = higher value, 0% TNFa-plus-vehicle, 100% no-TNFa wells.
Experiment [2] in a line: inhibitors of mutant huntingtin aggregation, primary screen, imaging, exon1htt(103Q)mCFP cells, high-content imaging (AID 483;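 active = visual image review flags a hit and inhibition of aggregation exceeds 20%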;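 also: compound exposure lasted 3 days before fixation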;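 as to nuclei count: percent of the per-plate median nuclei count of sample wells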). Conditions: exon1htt(103Q)mCFP cell line, aggregate imaging, at 2 µM; inhibition of aggregation: stronger effect = higher value; nuclei count: measured here: cell count, toxicity.
A short description of experiment [3]: inhibitors of E-selectin induction by TNFa, primary screen, imaging, HUVEC, immunofluorescence, MLSMR starter and 10KST1 sets (AID 487;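 active = visually confirmed hit in the image check and inhibition above 20%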;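 as to inhibition: signal is fraction of cell area covered by stained E-selectin grains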;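 as to nuclei count: 100% = median nuclei count of all wells on the same plate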). Particulars: HUVEC TNFalpha-induced E-selectin immunofluorescence imaging, at 2 µM; inhibition: stronger effect = higher value; nuclei count: measured here: cell number, toxicity.
Experiment [4] addresses Voltage-gated potassium channel subunit beta-2 (Rattus norvegicus) (UniProt P62483). Put plainly: KvBeta enzyme negative modulators, primary screen, biochemical, NADPH fluorescence (AID 622;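 active = fluorescence slope higher than the sample average by over 3 SD, cut at about -0.22 in these data, passing the limit was not always enough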;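 also: slope of raw intensity against log time taken from 70 to 1610 s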). Particulars: recombinant KvBeta, 4-cyanobenzaldehyde reduction, at 10 µM, stronger effect = higher value.
Experiment [5] has the same target. Description: KvBeta positive modulators, primary screen, biochemical, NADPH fluorescence (AID 623;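 active = NADPH fluorescence slope more negative than the mean of all samples by about 3 SD, 99.7% confidence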;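 also: fluorescence intensity change per second fitted from 20 to 320 s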). Conditions: Recombinant KvBeta, NADPH fluorescence decrease slope, 10 min; at 10 µM; stronger effect = lower value.
The target of experiment [6] is Alpha-2C adrenergic receptor (Homo sapiens) (UniProt P18825). Put plainly: modulators of alpha2C/GIRK thallium flux, primary screen, cell-based, HEK293 alpha2C/GIRK1/2 (AID 624;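 active = fluorescence slope after compound addition differing from the mean of all screened samples at 99.7% confidence, in either direction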;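 also: slope of fluorescence ratio to pre-addition baseline per second over 15 to 24 s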). Particulars: thallium flux BTC fluorescence, at 10 µM, actives lie on both sides.
Experiment [7] is described as follows: inhibitors of Sendai virus-induced IRF3 signaling, primary screen, TLR/RLR signaling modifier project, cell-based, Sendai virus stimulus, luciferase, 10K MLSCN set (AID 602276;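 active = inhibition at or above 50% at 10 µM; inactive = inhibition below 50%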;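 also: firefly luciferase from ISG56 promoter only with Renilla not read in this screen; 0% = Sendai virus plus DMSO and 100% = medium plus DMSO without virus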). Particulars: HEK293 RL24 IRF3 luciferase reporter, at 10 µM, stronger effect = higher value. In general terms: In a reporter assay the amount or activity of a reporter protein is the signal.
The nature of experiment [8]: inhibitors of poly I:C-induced TLR3 signaling, primary screen, cell-based, poly I:C stimulus, luciferase, 10K MLSCN set (AID 602277;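 active = inhibition of the reporter signal at or above 50%; inactive = inhibition below 50%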). Particulars: HEK293-TLR3 RL24 IRF3 luciferase reporter, at 10 µM, stronger effect = higher value.

Active and inactive are the calls of the source.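 The calls were made as follows, unless noted: active = inhibition above 20% together with a positive visual image hit; inconclusive = visual image hit but inhibition not above 20%; inactive = no visual image hit.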

Sequence of Alpha-2C adrenergic receptor (Homo sapiens) (P18825 whole entry, looked up): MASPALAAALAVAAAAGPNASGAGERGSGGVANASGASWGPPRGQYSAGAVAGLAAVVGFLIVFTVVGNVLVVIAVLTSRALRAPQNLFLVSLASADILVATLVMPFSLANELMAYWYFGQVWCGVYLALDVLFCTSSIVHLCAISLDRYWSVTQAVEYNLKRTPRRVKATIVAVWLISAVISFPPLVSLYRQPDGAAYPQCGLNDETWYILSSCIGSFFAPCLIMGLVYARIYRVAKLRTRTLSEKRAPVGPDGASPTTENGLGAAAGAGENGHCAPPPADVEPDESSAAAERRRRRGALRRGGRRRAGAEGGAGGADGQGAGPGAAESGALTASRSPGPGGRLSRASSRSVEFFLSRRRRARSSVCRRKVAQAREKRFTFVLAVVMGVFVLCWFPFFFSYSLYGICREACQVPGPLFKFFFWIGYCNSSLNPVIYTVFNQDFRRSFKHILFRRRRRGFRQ
Sequence of Voltage-gated potassium channel subunit beta-2 (Rattus norvegicus) (P62483 whole entry, looked up): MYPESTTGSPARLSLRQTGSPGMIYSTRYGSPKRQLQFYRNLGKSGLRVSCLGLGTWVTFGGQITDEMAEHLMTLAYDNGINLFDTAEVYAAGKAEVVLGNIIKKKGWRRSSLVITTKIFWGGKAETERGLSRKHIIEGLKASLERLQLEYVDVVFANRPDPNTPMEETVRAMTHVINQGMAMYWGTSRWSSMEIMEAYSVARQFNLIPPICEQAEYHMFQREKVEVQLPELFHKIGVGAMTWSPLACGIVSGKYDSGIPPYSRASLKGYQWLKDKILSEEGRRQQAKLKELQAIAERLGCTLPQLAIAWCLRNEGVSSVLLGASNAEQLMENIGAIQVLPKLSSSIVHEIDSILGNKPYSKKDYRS

Take `CCOC(=O)Cc1ccc(NS(=O)(=O)c2ccc(SC)cc2)cc1`: the cell count in experiment [1] was found to be 326. In addition, the inhibition (as a rule, the change of the read-out against control, counted positive when it falls) was -7.2% (inactive) in experiment [1], -95.5% (inactive) in experiment [3], -2.4% (inactive) in experiment [7] and 9.62% (inactive) in experiment [8]. For the same compound, in experiment [2], the inhibition of aggregation is -3.4% (inactive). In addition, the nuclei count came out at 97.6% in experiment [2] and 109% in experiment [3]. The fluorescence slope in experiment [4] is -0.494 (inactive). Besides, the NADPH fluorescence slope in experiment [5] was -6.8e-05 (inactive). Moreover, in experiment [6], the slope is 0.00542 (inactive).
On to `CN(c1ccccc1)S(=O)(=O)c1ccc(C(=O)OCC(=O)NCc2ccco2)cc1`, for which the cell count in experiment [1] worked out at 608. The inhibition in experiment [1] is 11.6% (inactive); in experiment [3], -37.2% (inactive); in experiment [7], -14.7% (inactive); in experiment [8] it was 0.385% (inactive). In addition, the inhibition of aggregation in experiment [2] was 14.7% (inactive). Also, the figures for the nuclei count in experiment [2] and in experiment [3] were 112% and 99.7%, respectively. Besides, the fluorescence slope in experiment [4] was -0.588 (inactive). The NADPH fluorescence slope in experiment [5] was 2e-05 (inactive). Further, the slope in experiment [6] was 0.00551 (inactive).
Take `Cc1ccccc1CSc1nnc(C)c(=O)[nH]1`: the cell count in experiment [1] amounted to 600. Besides, the inhibition in experiment [1] is 1.1% (inactive); in experiment [3], -37.9% (inactive); in experiment [7], 12.3% (inactive); in experiment [8], 13.6% (inactive). The inhibition of aggregation in experiment [2] is -41.3% (inactive). The nuclei count in experiment [2] was 105%; in experiment [3] it was 133%. For the same compound, the fluorescence slope in experiment [4] is -0.581 (inactive). Moreover, in experiment [5], the NADPH fluorescence slope is 1.6e-05 (inactive). Also, the slope in experiment [6] was 0.00756 (inactive).
On to `Cc1cc(NC(=O)CCOc2ccccc2)no1`, for which, in experiment [1], the cell count turned out to be 403. Further, the inhibition in experiment [1] is -11.8% (inactive); in experiment [3] it was 35.5% (inactive); in experiment [7], 6.04% (inactive); in experiment [8], 23.9% (inactive). In experiment [2], the inhibition of aggregation was -20.8% (inactive). Besides, the nuclei count is 113% in experiment [2] and 64.3% in experiment [3]. In experiment [4], the fluorescence slope is -0.455 (inactive). For the same compound, in experiment [5], the NADPH fluorescence slope was -5e-05 (inactive). Also, in experiment [6], the slope is 0.00305 (inactive).
Regarding `O=C(c1cc2cc(Cl)cc(Cl)c2oc1=O)N1CCOCC1`, the cell count in experiment [1] worked out at 275. Further, the inhibition was 13.1% (inactive) in experiment [1], -63.2% (inactive) in experiment [3], 26.9% (inactive) in experiment [7] and 30.3% (inactive) in experiment [8]. Also, in experiment [2], the inhibition of aggregation is -12% (inactive). Moreover, the nuclei count in experiment [2] was 87.4%; in experiment [3] it was 110%. For the same compound, the fluorescence slope in experiment [4] is -0.48 (inactive). Also, in experiment [5], the NADPH fluorescence slope is -6.7e-05 (inactive). Also, the slope in experiment [6] was 0.0058 (inactive).
`CCOC(=O)C1CCN(c2c(N3CCCC(C(=O)OCC)C3)c(=O)c2=O)CC1` (centres undefined): the cell count in experiment [1] stood at 838. The inhibition is 3.2% (inactive) in experiment [1], -138% (inactive) in experiment [3], -1.39% (inactive) in experiment [7] and 19.7% (inactive) in experiment [8]. Also, the inhibition of aggregation in experiment [2] was -6.4% (inactive). For the same compound, the nuclei count amounted to 101% in experiment [2] and 115% in experiment [3]. In addition, in experiment [4], the fluorescence slope was -0.616 (inactive). Further, the NADPH fluorescence slope in experiment [5] was 9.3e-06 (inactive). In experiment [6], the slope is 0.0058 (inactive).
Regarding `O=C(NCC1COc2ccccc2O1)c1ccccc1` (centres undefined), in experiment [1], the cell count came out at 279. For the same compound, the inhibition in experiment [1] is -1.7% (inactive); in experiment [3] it was 7.4% (inactive); in experiment [7], -21% (inactive); in experiment [8], -82.8% (inactive). In experiment [2], the inhibition of aggregation is -0.5% (inactive). Moreover, the nuclei count in experiment [2] is 104%; in experiment [3] it was 90.3%. The fluorescence slope in experiment [4] is -0.62 (inactive). For the same compound, the NADPH fluorescence slope in experiment [5] was 3.5e-06 (inactive). In addition, the slope in experiment [6] is 0.00453 (inactive).
As for `O=C1CCNc2cc3ccccc3cc21`, the cell count in experiment [1] was determined as 356. Moreover, the inhibition in experiment [1] is 2.5% (inactive); in experiment [3], 24.1% (inactive); in experiment [7] it was 21.5% (inactive); in experiment [8], 32.3% (inactive). Also, the inhibition of aggregation in experiment [2] is 32.4% (inactive). The figures for the nuclei count in experiment [2] and in experiment [3] were 80.4% and 99.3%, respectively. The fluorescence slope in experiment [4] was -0.472 (inactive). Besides, the NADPH fluorescence slope in experiment [5] was -0.000147 (inactive). In experiment [6], the slope is 0.00661 (inactive).
As for `CCOc1ccc(-c2cn(S(=O)(=O)c3cccc4nsnc34)nc2N)cc1`, in experiment [1], the cell count worked out at 316. For the same compound, the inhibition in experiment [1] was -6.1% (inactive); in experiment [3] it was -29.1% (inactive); in experiment [7], 10.6% (inactive); in experiment [8], 28.6% (inactive). For the same compound, in experiment [2], the inhibition of aggregation was 8% (inactive). Besides, the nuclei count in experiment [2] is 107%; in experiment [3], 66.8%. In addition, in experiment [4], the fluorescence slope was -0.484 (inactive). Also, the NADPH fluorescence slope in experiment [5] is -3.8e-05 (inactive). In addition, the slope in experiment [6] was 0.00478 (inactive).
For `O=C(O)CN1C(=O)C2(OCCCO2)c2ccccc21`, in experiment [1], the cell count is 542. Further, the inhibition was -5.7% (inactive) in experiment [1], -0.7% (inactive) in experiment [3], 17% (inactive) in experiment [7] and 18.6% (inactive) in experiment [8]. In addition, the inhibition of aggregation in experiment [2] is -4.1% (inactive). Besides, the nuclei count is 96.1% in experiment [2] and 124% in experiment [3]. Further, the fluorescence slope in experiment [4] is -0.538 (inactive). For the same compound, the NADPH fluorescence slope in experiment [5] was 6.1e-05 (inactive). In experiment [6], the slope was 0.0059 (inactive).
Regarding `CC1=C(C(=O)NCc2ccco2)C2(CCC(C)CC2)OC1=O` (centres undefined), in experiment [1], the cell count was 438. For the same compound, the inhibition in experiment [1] was 7.7% (inactive); in experiment [3] it was -20.5% (inactive); in experiment [7] it was 23% (inactive); in experiment [8] it was 23.3% (inactive). Further, in experiment [2], the inhibition of aggregation was 22.4% (inactive). Besides, the nuclei count in experiment [2] is 62.3%; in experiment [3], 106%. In experiment [4], the fluorescence slope is -0.513 (inactive). Further, the NADPH fluorescence slope in experiment [5] was -2.5e-05 (inactive). In experiment [6], the slope was 0.00707 (inactive).
With `Cc1cc(C)c2c(=O)n(CC(=O)NCCCN3CCOCC3)sc2n1`, the cell count in experiment [1] came to 594. The inhibition in experiment [1] was 8.2% (inactive); in experiment [3], 36.7% (inactive); in experiment [7] it was 10.4% (inactive); in experiment [8], 40.4% (inactive). Moreover, the inhibition of aggregation in experiment [2] is 1.1% (inactive). For the same compound, the figures for the nuclei count in experiment [2] and in experiment [3] were 118% and 106%, respectively. In addition, in experiment [4], the fluorescence slope is -0.548 (inactive). Besides, in experiment [5], the NADPH fluorescence slope was -3.1e-05 (inactive). Further, the slope in experiment [6] is 0.00687 (inactive).
`Cc1ccc(C(=O)Nc2ccc3c(c2)OCO3)cc1S(=O)(=O)N1CCCC1`: the cell count in experiment [1] was 396. The inhibition in experiment [1] is 0% (inactive); in experiment [3], 14.2% (inactive); in experiment [7], 10.6% (inactive); in experiment [8], -64.5% (inactive). In addition, the inhibition of aggregation in experiment [2] is 12.6% (inactive). For the same compound, the results for the nuclei count in experiment [2] and in experiment [3] were 83.3% and 107%, respectively. Besides, the fluorescence slope in experiment [4] is -0.398 (inactive). Moreover, the NADPH fluorescence slope in experiment [5] is 1.4e-05 (inactive). Besides, the slope in experiment [6] is 0.00564 (inactive).
On to `OCCNc1nc2ccc(Cl)cc2[nH]1`, for which, in experiment [1], the cell count was determined as 433. Moreover, the inhibition in experiment [1] was 2.6% (inactive); in experiment [3], -19% (inactive); in experiment [7] it was -12.8% (inactive); in experiment [8], -7.02% (inactive). Moreover, in experiment [2], the inhibition of aggregation was 19.6% (inactive). Also, the results for the nuclei count in experiment [2] and in experiment [3] were 106% and 110%, respectively. The fluorescence slope in experiment [4] was -0.365 (inactive). Also, in experiment [5], the NADPH fluorescence slope is 1.9e-05 (inactive). For the same compound, the slope in experiment [6] is 0.00613 (inactive).
